POLB inh – inhibitors of human DNA polymerase beta. P06746. Pol beta primer extension/strand displacement, fluorescence kinetic. Potency, µM (series often up to 114 µM), for the others: at the top dose activity change, negative = inhibition, actives largely listed as inhibitors. 340,000 tested, 1.3% active. AID 485314; note: % is set by controls: 0 for no effect and ±100 for the full control effect
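Enzyme-only controls used 10 nM Pol beta; buffer lacking enzyme served as negative control. Compound preincubated 15 min, then 50 nM substrate added; 0 and 10 min reads at room temperature.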
Pol eta inh-1 – DNA polymerase eta (human) inhibition; recombinant Pol eta, fluorescent DNA replication assay; Potency, µM (titrated, usually from 114 µM), for inactives: at the top dose activity change, negative = inhibition, usual class: inhibitors; 390,000 tested, 1.2% active; AID 588591; note: % is set by controls: 0 for no effect and ±100 for the full control effect
Target sequence (Q9Y253 whole entry, looked up): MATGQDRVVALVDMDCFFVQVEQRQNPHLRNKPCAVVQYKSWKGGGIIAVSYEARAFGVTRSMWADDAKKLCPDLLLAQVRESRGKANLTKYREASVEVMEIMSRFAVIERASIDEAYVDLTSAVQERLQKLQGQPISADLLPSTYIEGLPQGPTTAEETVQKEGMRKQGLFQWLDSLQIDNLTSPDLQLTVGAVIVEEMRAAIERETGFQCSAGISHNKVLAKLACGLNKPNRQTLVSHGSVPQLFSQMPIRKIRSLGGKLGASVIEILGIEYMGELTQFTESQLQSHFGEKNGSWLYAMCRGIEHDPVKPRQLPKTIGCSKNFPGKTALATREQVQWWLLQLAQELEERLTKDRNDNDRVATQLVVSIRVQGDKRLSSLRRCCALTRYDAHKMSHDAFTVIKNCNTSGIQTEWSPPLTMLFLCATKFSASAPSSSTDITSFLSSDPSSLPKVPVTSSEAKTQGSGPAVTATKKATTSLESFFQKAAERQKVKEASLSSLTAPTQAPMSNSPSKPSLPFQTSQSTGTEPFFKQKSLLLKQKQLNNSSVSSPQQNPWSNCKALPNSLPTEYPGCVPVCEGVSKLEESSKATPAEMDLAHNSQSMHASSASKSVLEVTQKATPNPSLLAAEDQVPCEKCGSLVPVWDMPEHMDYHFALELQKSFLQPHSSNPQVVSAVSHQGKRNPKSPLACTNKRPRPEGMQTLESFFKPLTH
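Fluorescent replication assay: 50 nM final substrate added after a 15 min room-temperature compound preincubation with 10 nM enzyme. Signal taken at 0 min and again at 10 min.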
Pol kappa inh-1 – DNA polymerase kappa (human) inhibition; Q9UBT6; purified Pol kappa, fluorescent DNA synthesis assay, 10 min; Potency, µM (titrated, usually from 107 µM), for the others: at the top dose activity, negative = inhibition, most hits filed as inhibitors; 400,000 tested, 0.53% active; note: % is set by controls: 0 for no effect and ±100 for the full control effect
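Pol kappa 10 nM + cpd, 15 min RT; start w/ substrate 50 nM final; fluorescence kinetic read, 0 and 10 min. Neg ctrl: buffer, no enzyme.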
Pol iota inh – DNA polymerase iota (human) inhibition | Pol iota fluorescent replication assay, 10 min | 390,000 tested, 1% active | Q9UNA4 | Potency, µM (top dose mostly 115 µM), for the others: at the top dose activity, negative = inhibition, actives largely listed as inhibitors
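Pol iota at 10 nM preincubated 15 min with compounds at room temperature; reaction started with fluorescent substrate, 50 nM final. Fluorescence read kinetically at 0 and 10 min; buffer-only wells as negative control.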
WRN helicase inh – inhibitors of human WRN helicase | WRN helicase unwinding, fluorescent forked duplex, kinetic | Potency, µM (series often up to 114 µM), for the others: top-dose activity change, negative = inhibition, usual class: inhibitors | 360,000 tested, 0.46% active | AID 651768; note: % is set by controls: 0 for no effect and ±100 for the full control effect; nearly all actives have a fitted effect of over 55% in size
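Screening of the MLSMR collection measured strand separation of a quenched forked DNA duplex (100 nM) by 20 nM WRN with 2 mM ATP, all final. Compounds were preincubated with enzyme 15 min at room temperature.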
Pol kappa inh-2 – Pol kappa (human) inhibition, cherry-pick confirmation; Potency, µM, usual class: inhibitors; 920 tested, 76% active; purified Pol-kappa, fluorescent strand-displacement substrate; shares compounds with Pol eta inh-1
Pol eta inh-2 – Pol eta (human) inhibition, cherry-pick confirmation. shares compounds with Pol eta inh-1. Pol eta primer extension, TAMRA/BHQ fluorescence, 10 min. Potency, µM, most hits filed as inhibitors. 2,600 tested, 64% active
Active calls of the source: *; ! = a repeat was not active; [ ] = dose if it differs, or a comment. A selection: hits, their analogues and other compounds. The true share with any hit is near 2.3%. Calls come from the whole dose curve; as a rule, active = well fitted curve in the direction sought with a large enough effect; inconclusive = small, poorly fitted or top-dose-only effect, or another doubt; inactive = no such curve, though single readings can be large; an effect the other way counts as inactive or inconclusive. Potency is the fitted concentration of half-maximal effect.

CC(C)Oc1ccc(CNC(=O)CN2C(=O)CCn3nc(-c4cn(C)c5ccccc45)cc32)cc1 was read as POLB inh -1.8%, Pol eta inh-1 -26.8%, Pol kappa inh-1 -13.4%[60.1 µM] and Pol iota inh -21.3%.
Screening CNC1C(O)C(OC2C(NC(=O)C(O)CN)CC(N)C(OC3OC(CN)C(O)C(O)C3O)C2O)OCC1(C)O (centres undefined) returned Pol kappa inh-1 0.3%[60.1 µM].
Screening O=C(CNC(=O)C1CCCCC1)OCC(=O)c1ccc(C2CCCCC2)cc1 returned Pol kappa inh-1 -3.9% and Pol iota inh -4.2%.
`O=c1cc(-c2ccc([N+](=O)[O-])cc2)nc2cc(-c3ccc(F)cc3)[nH]n12` gave POLB inh -0.6%, Pol eta inh-1 20µM*, Pol kappa inh-1 -15.9%, Pol iota inh inconclusive, WRN helicase inh inconclusive and Pol eta inh-2 67.5*.
Screening C(=C\c1ccnc2ccccc12)/c1ccc(N2CCNCC2)cc1 returned Pol kappa inh-1 5.2% and Pol iota inh 20.2%.
`Cc1cc(C)cc(Nc2cc(C(=O)NC3CCCCC3)c3ccccc3n2)c1` gave POLB inh 14.0%, Pol eta inh-1 -27.7%, Pol kappa inh-1 -6.5% and Pol iota inh -1.8%.
O=C(CCc1nc2ccccc2c(=O)[nH]1)Nc1ccc(F)c([N+](=O)[O-])c1 was read as POLB inh inconclusive, Pol eta inh-1 inconclusive, Pol kappa inh-1 -35.0%, Pol iota inh 49.0%, WRN helicase inh -23.7% and Pol eta inh-2 67.5*.
`CN(c1ccc(Cl)cc1)S(=O)(=O)c1nnc(NC(=O)c2ccco2)s1` gave POLB inh inconclusive, Pol eta inh-1 inconclusive, Pol kappa inh-1 inconclusive, Pol iota inh inconclusive, WRN helicase inh 4.3%[11.6 µM], Pol kappa inh-2 inconclusive and Pol eta inh-2 inconclusive.
Screening CCOC(=O)C1=C(O)/C(=C/c2ccc(-c3ccccc3C(=O)O)o2)SC1=Nc1ccc(OC)cc1 returned POLB inh inconclusive, Pol eta inh-1 10µM*, Pol kappa inh-1 -40.2%, Pol iota inh inconclusive, WRN helicase inh inconclusive and Pol eta inh-2 42.6*.
`COC(=O)CNC(=O)c1ccc(NS(=O)(=O)c2cc([N+](=O)[O-])ccc2Cl)cc1` gave POLB inh inconclusive, Pol eta inh-1 31.6µM*, Pol kappa inh-1 -48.8%, Pol iota inh inconclusive, WRN helicase inh -4.5%[11.6 µM] and Pol eta inh-2 75.7*.
`CC(/C=C\c1cccnc1)=C/C(=O)O` gave POLB inh 28.2µM*!, Pol eta inh-1 20µM*!, Pol kappa inh-1 -13.0%, Pol iota inh -11.2%, WRN helicase inh -16.8%[57.1 µM] and Pol eta inh-2 47.8*.
For COCc1cc(=O)n2[nH]c(-c3ccsc3-n3c(C)ccc3C)cc2n1 the results were POLB inh 31.6µM*, Pol eta inh-1 10µM*, Pol kappa inh-1 11.2µM*, Pol iota inh inconclusive, WRN helicase inh 31.6µM*, Pol kappa inh-2 29.9* and Pol eta inh-2 60.1*.
`C=C(C)C(=O)OCCOC(=O)C(=C)C` gave Pol kappa inh-1 -9.8%[60.1 µM].
`CCOC(=O)c1cc(C)n(CC2CCC(C(=O)Nc3cc(OC)cc(OC)c3)CC2)c1C` (centres undefined) gave POLB inh -6.4%, Pol eta inh-1 -20.6%, Pol kappa inh-1 0.4% and Pol iota inh 16.8%.
Cc1ccc(Cl)cc1N1CCN(C(=O)c2ccc(C)c(-n3c(C)nc4cccnc43)c2)CC1 was read as POLB inh 0.1%, Pol eta inh-1 -17.9%, Pol kappa inh-1 -20.9% and Pol iota inh 18.3%.
For COc1ccc(CNCc2ccccc2)cc1COc1ccc(NC(C)=O)cc1 the results were Pol kappa inh-1 -6.2% and Pol iota inh -11.9%.
Screening CN(Cc1ccco1)S(=O)(=O)c1nnc(NC(=O)c2ccccc2Cl)s1 returned POLB inh inconclusive, Pol eta inh-1 50.1µM*, Pol kappa inh-1 inconclusive, Pol iota inh inconclusive, WRN helicase inh inconclusive and Pol eta inh-2 inconclusive.
Screening O=C(NCCc1csc(-c2cccnc2)n1)c1cccc(C(F)(F)F)c1 returned POLB inh 25.4%, Pol eta inh-1 -3.0%, Pol kappa inh-1 -6.8%[60.1 µM] and Pol iota inh -21.3%.
N/C(=N\O)c1cn(Cc2ccccc2Cl)c2ccccc12 was read as POLB inh -13.4%, Pol eta inh-1 -20.2%, Pol kappa inh-1 -7.6%, Pol iota inh 113.2% and WRN helicase inh 0.9%.
For CC1=C(C(=O)O)N2C(=O)C(NC(=O)c3nn(C)c(C)c3Cl)C2SC1 (centres undefined) the results were POLB inh 8.8%, Pol eta inh-1 31.6µM*, Pol kappa inh-1 -25.7%, Pol iota inh inconclusive, WRN helicase inh -9.6%, Pol kappa inh-2 42.3* and Pol eta inh-2 47.8*.
CCOC(=O)C1CCN(C(=O)CCc2nc3sc4c(c3c(=O)[nH]2)CCCC4)CC1 was read as Pol eta inh-1 22.4µM*, Pol kappa inh-1 inconclusive, Pol iota inh 28.2µM*, WRN helicase inh -22.2% and Pol eta inh-2 inconclusive.
`COc1ccc(CCn2c(C)ccc2C)cc1OC` gave POLB inh -1.1%.
`COc1ccc(CNC(=O)CCC2N=C3c4ccccc4N=C(SCc4ccc(F)cc4)N3C2=O)cc1` (centres undefined) gave POLB inh 2.4%, Pol eta inh-1 -2.0%, Pol kappa inh-1 -8.2%[60.1 µM] and Pol iota inh -12.9%.
O=C1CSC(=S)N1c1cccnc1 was read as POLB inh 6.9%, Pol eta inh-1 1.6%, Pol kappa inh-1 -15.2%, Pol iota inh inconclusive and WRN helicase inh -8.2%[57.1 µM].
Cc1ccc(/C=C(\C#N)C(=O)NCC2CCCO2)o1 (centres undefined) was read as POLB inh -4.3%, Pol eta inh-1 0.7%, Pol kappa inh-1 -16.1%[60.1 µM], Pol iota inh 0.8% and WRN helicase inh -0.2%.
Screening COc1ccc(C)cc1NC(=O)C(CCSC)NS(=O)(=O)c1ccc2c(c1)oc(=O)n2C (centres undefined) returned POLB inh 0.7%, Pol eta inh-1 -23.1%, Pol kappa inh-1 -2.1%[60.1 µM] and Pol iota inh 18.6%.
COc1ccc(/C=N/NC(=O)c2cc(Br)ccc2O)cc1Cn1cc(Cl)cn1 was read as POLB inh inconclusive, Pol eta inh-1 inconclusive, Pol kappa inh-1 -21.1%, Pol iota inh 12.2% and WRN helicase inh -33.3%.
Screening Oc1c(Br)cc(Br)c(/C=N/n2c(-c3ccccc3)n[nH]c2=S)c1Br returned POLB inh inconclusive, Pol eta inh-1 35.5µM*, Pol kappa inh-1 inconclusive, Pol iota inh 28.2µM*, WRN helicase inh inconclusive, Pol kappa inh-2 inconclusive and Pol eta inh-2 inconclusive.

Source: PubChem
